Here are results for 5 compounds from PubChem BioAssay AID2690 (NMMLSC, 2010).

SMILES strings stand for the structures. The campaign covered roughly 330,000 compounds. About 590 (0.18%) were called active. What follows is part of a selection rich in actives, with near analogues and random picks from the rest. Unmarked numbers belong to inactive results.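 How the source made its calls: active means superoxide response under a set limit, about three screen SD below normal (cut at about 65% in these data); inactive means the rest.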

The assay in a line: yeast aging ROS inhibitors as calorie-restriction mimetics – HTS, primary screen (AID 2690).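 Further: yeast aged for seven days with compound at 30 °C before DHE staining; 100% = average MFI of all compound-treated wells on the plate with controls excluded.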 The following applies: S. cerevisiae aged cells, superoxide DHE fluorescence; at 10 µM; hits give low values.
Consider `Cc1cc(C)cc(NC(=S)NC2CC3CCCC(C2)N3Cc2cccs2)c1` (stereo not given), for which the superoxide response (% of plate mean) is 101%.

With `O=C(COC(=O)c1ccccc1)Nc1ccc(Cl)cc1C(=O)c1ccccc1`, the superoxide response (% of plate mean) was 104%.

As for `CN1CCN(C(=S)SCC(=O)Nc2ccc(Cl)cc2C(=O)c2ccccc2)CC1`, the superoxide response (% of plate mean) was 63.3% (active).

As to `CNCC[C@H](Oc1ccc(C(F)(F)F)cc1)c1ccccc1`, the superoxide response (% of plate mean) was 88.9%.

`O=C(CCNS(=O)(=O)c1ccccc1)Nc1ccc(Cl)cc1C(=O)c1ccccc1`: the superoxide response (% of plate mean) was 83.2%.
